Experimental data taken from the supplement of paper PMC10849652.
Of roughly 7,900 targets only a part is listed; those with a hit were picked by preference. About 0.6% of all pairs of compound and target were hits.

Experiments:
Assay in all cases: log2 fold change, soluble protein after heating vs DMSO (PISA); higher = thermal stabilisation; K562 cells, 10 uM, 30 min; active = over 0.2 and 3.5 SD of the protein, either way, in both replicates (recomputed)
IRAK-1-4 Inhibitor I = compound: C1COCCN1CCN2C3=CC=CC=C3N=C2NC(=O)C4=CC(=CC=C4)[N+](=O)[O-] [IRAK-1-4 Inhibitor I]
Outline: (§1)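 Quantification of soluble protein used TMTpro 16plex LC-MS/MS, with channel sums equalised. Samples were the supernatant after 21,000xg for 90 min of pooled aliquots from K562 cells (2×10^6 cells/mL) treated with 10 μM compound for 30 min, heated for 3 min over 48°C-58°C, and extracted in PBS with 0.5% NP-40 at 4°C. Values, from duplicates, describe thermal stability against control samples on a log2 fold-change scale.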

ibrutinib = compound: C=CC(=O)N1CCC[C@@H](n2nc(-c3ccc(Oc4ccccc4)cc3)c3c(N)ncnc32)C1 [ibrutinib]
Outline: as §1

[1] = compound: CC(=O)c1cnc2ccc(-c3cc(Cl)c(O)c(Cl)c3)nc2c1N[C@H]1CC[C@H](CN(C)C)CC1
Outline: as §1

ralimetinib = compound: CC(C)(C)Cn1c(N)nc2ccc(-c3[nH]c(C(C)(C)C)nc3-c3ccc(F)cc3)nc21 [ralimetinib]
Outline: as §1

[2] = compound: CC(C)(O)CC(=O)NCCn1ccc2ncnc(Nc3ccc(Oc4cccc(C(F)(F)F)c4)c(Cl)c3)c21
Outline: as §1

[3] = compound: CC(C)C1=C2N=C(C=C(N2N=C1)NCC3=CC=CC=C3)NCCCCCCN
Outline: as §1

[4] = compound: CC(C)C[C@@H](C=O)NC(=O)[C@H](CC(C)C)NC(=O)[C@H](CC(C)C)NC(=O)OCc1ccccc1
Outline: as §1

pinometostat = compound: CC(C)N(C[C@H]1O[C@@H](n2cnc3c(N)ncnc32)[C@H](O)[C@@H]1O)[C@H]1C[C@@H](CCc2nc3cc(C(C)(C)C)ccc3[nH]2)C1 [pinometostat]
Outline: as §1

[5] = compound: CC1=C(C(CC(=O)N1)C2=CC=C(C=C2)C(F)(F)F)C(=O)NC3=C(C=C4C(=C3)C=NN4)F
Outline: as §1

[6] = compound: CC1=C(C2=C(C=C1)C(=O)C3=CC=CC=C3N2CCCN)C
Outline: as §1

Measured: log2 fold change

VRK1 (UniProt Q99986)
active: [6] 0.433
inactive: IRAK-1-4 Inhibitor I -0.041 | ibrutinib 0.032 | [1] 0.338 | ralimetinib -0.033 | [2] -0.32 | [3] -0.013 | [4] 0.055 | pinometostat -0.008 | [5] -0.027

UBE2S (UniProt Q16763)
inactive: IRAK-1-4 Inhibitor I -0.065 | ibrutinib -0.035 | [1] -0.037 | ralimetinib 0.03 | [2] -0.034 | [3] 0.018 | [4] 0.125 | pinometostat -0.05 | [5] -0.004 | [6] -0.055

TUBAL3 (UniProt A6NHL2)
inactive: IRAK-1-4 Inhibitor I -0.046 | ibrutinib -0.005 | [1] -0.039 | ralimetinib -0.044 | [2] -0.047 | [3] 0.003 | [4] -0.102 | pinometostat -0.108 | [5] 0.11 | [6] -0.094

VPS33B (UniProt Q9H267)
inactive: IRAK-1-4 Inhibitor I -0.049 | ibrutinib -0.041 | [1] -0.068 | ralimetinib 0.057 | [2] -0.107 | [3] -0.178 | [4] 0.098 | pinometostat 0.156 | [5] 0 | [6] 0.049

WASHC2C, A0A096LPC5
inactive: IRAK-1-4 Inhibitor I 0.01 | ibrutinib -0.005 | [1] -0.159 | ralimetinib -0.035 | [2] 0.085 | [3] -0.214 | [4] 0.057 | pinometostat 0.008 | [5] -0.033 | [6] -0.125

WDR7 (UniProt Q9Y4E6)
Sequence of UniProt Q9Y4E6 (Q9Y4E6 whole entry, looked up): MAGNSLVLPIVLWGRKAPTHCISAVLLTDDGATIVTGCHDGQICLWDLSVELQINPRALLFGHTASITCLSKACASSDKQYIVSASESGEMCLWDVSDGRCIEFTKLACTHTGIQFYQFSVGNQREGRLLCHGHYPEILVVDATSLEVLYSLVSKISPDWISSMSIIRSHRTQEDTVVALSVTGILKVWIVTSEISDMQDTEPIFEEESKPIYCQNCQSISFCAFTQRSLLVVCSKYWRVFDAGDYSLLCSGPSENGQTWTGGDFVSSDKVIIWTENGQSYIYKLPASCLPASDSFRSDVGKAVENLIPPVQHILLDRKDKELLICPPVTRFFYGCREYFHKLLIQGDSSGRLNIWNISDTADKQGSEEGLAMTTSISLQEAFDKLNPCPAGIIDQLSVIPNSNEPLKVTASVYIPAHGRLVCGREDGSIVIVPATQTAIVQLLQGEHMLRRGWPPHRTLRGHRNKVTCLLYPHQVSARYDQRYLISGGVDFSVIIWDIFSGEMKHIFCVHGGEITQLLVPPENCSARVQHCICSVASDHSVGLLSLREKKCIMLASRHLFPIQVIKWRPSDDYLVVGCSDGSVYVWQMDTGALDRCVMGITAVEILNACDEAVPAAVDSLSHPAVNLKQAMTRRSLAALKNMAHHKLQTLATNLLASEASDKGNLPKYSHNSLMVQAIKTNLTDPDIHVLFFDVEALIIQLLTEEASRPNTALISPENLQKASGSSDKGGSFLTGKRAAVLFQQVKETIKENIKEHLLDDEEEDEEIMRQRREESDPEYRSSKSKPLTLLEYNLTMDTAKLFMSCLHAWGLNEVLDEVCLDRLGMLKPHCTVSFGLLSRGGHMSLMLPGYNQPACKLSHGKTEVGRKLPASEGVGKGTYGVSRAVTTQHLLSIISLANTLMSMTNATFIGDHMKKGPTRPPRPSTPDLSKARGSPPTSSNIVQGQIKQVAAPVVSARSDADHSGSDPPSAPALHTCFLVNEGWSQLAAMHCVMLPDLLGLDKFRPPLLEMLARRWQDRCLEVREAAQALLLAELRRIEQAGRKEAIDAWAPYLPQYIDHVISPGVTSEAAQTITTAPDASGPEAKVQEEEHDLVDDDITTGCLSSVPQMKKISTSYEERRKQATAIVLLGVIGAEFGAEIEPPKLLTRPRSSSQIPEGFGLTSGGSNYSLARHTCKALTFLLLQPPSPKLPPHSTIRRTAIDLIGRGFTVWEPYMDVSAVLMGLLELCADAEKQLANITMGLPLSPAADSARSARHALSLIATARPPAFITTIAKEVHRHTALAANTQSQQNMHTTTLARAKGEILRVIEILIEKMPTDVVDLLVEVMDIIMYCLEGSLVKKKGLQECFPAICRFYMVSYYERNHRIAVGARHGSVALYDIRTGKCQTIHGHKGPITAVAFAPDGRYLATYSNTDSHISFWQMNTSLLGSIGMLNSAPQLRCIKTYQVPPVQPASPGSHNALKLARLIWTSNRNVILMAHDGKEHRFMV
inactive: IRAK-1-4 Inhibitor I -0.112 | ibrutinib -0.027 | [1] -0.078 | ralimetinib 0.067 | [2] -0.141 | [4] 0.1 | pinometostat 0.062 | [5] 0.029 | [6] 0.122
active: [3] -0.429

WDR61 (UniProt Q9GZS3)
inactive: IRAK-1-4 Inhibitor I 0.037 | ibrutinib -0.015 | [1] -0.057 | ralimetinib -0.049 | [2] 0.008 | [3] -0.016 | [4] -0.009 | pinometostat 0.028 | [5] 0.013 | [6] 0.004

VPS35L (UniProt Q7Z3J2)
inactive: IRAK-1-4 Inhibitor I -0.012 | ibrutinib -0.006 | [1] -0.028 | ralimetinib 0.05 | [2] -0.097 | [3] -0.046 | [4] 0.036 | pinometostat 0.043 | [5] -0.013 | [6] 0.024

TMEM128 (UniProt Q5BJH2)
active: [1] 0.45
inactive: IRAK-1-4 Inhibitor I -0.046 | ibrutinib -0.025 | ralimetinib -0.036 | [2] -0.051 | [3] 0.028 | [4] 0.108 | pinometostat 0.122 | [5] 0.001 | [6] 0

TRAPPC11 (UniProt Q7Z392)
Sequence of UniProt Q7Z392 (Q7Z392 whole entry, looked up): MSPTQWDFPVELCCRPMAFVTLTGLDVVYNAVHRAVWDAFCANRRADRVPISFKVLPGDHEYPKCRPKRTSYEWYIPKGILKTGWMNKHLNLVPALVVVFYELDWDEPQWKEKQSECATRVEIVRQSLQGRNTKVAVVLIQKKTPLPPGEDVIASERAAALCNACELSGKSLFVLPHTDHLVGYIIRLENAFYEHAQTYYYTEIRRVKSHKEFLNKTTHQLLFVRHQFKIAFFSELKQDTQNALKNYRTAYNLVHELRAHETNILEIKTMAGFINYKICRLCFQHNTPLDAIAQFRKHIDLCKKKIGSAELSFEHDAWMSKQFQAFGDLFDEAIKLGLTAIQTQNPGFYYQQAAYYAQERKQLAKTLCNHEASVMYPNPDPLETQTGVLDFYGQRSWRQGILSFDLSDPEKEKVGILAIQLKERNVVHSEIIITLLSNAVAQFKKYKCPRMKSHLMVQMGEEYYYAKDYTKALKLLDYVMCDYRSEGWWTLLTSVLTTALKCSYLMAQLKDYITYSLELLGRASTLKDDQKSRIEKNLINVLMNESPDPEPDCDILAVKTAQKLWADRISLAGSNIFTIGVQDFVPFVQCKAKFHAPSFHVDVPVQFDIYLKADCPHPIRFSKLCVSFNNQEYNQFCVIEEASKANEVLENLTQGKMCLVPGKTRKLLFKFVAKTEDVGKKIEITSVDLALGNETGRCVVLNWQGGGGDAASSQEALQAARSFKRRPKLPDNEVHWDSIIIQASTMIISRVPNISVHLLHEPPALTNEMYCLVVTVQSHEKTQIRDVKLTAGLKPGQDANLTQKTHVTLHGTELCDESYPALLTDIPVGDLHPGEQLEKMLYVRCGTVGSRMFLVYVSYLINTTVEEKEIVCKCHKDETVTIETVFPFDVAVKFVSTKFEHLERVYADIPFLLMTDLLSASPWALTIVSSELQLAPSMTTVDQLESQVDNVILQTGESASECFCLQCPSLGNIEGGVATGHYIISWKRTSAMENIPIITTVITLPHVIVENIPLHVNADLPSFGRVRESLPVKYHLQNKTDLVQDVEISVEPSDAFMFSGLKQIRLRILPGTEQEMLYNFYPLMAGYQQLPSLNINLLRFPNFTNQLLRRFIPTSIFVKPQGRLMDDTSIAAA
inactive: IRAK-1-4 Inhibitor I -0.007 | ibrutinib 0.001 | [1] -0.048 | ralimetinib 0.034 | [2] -0.063 | [3] -0.064 | [4] 0.012 | pinometostat 0.032 | [5] -0.048 | [6] 0.028

TRMT10C (UniProt Q7L0Y3)
inactive: IRAK-1-4 Inhibitor I 0.029 | ibrutinib 0.011 | [1] -0.07 | ralimetinib -0.06 | [2] -0.055 | [3] 0.012 | [4] 0.005 | pinometostat -0.021 | [5] 0.016 | [6] 0.014

WBP4 (UniProt O75554)
inactive: IRAK-1-4 Inhibitor I 0.082 | ibrutinib -0.001 | [1] 0.033 | ralimetinib -0.057 | [2] -0.001 | [3] 0.098 | [4] 0.041 | pinometostat -0.06 | [5] -0.003 | [6] 0.02

TMEM208 (UniProt Q9BTX3)
inactive: IRAK-1-4 Inhibitor I 0.04 | ibrutinib -0.09 | [1] 0.078 | ralimetinib -0.145 | [2] -0.088 | [4] 0.046 | pinometostat 0.081 | [5] -0.016 | [6] 0.081
active: [3] -0.412

TNFAIP8 isoform 4 (UniProt O95379)
Sequence of UniProt O95379 (O95379 whole entry, looked up): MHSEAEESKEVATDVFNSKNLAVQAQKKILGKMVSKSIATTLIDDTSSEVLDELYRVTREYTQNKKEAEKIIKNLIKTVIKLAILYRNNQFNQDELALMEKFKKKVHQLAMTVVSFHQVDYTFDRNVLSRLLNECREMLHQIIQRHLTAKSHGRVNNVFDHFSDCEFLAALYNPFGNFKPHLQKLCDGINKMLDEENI
inactive: IRAK-1-4 Inhibitor I -0.018 | ibrutinib -0.036 | [1] -0.036 | ralimetinib 0 | [2] -0.037 | [3] -0.075 | [4] -0.047 | pinometostat -0.065 | [5] -0.001 | [6] -0.037

TMEM87B (UniProt Q96K49)
active: [3] -0.39
inactive: IRAK-1-4 Inhibitor I 0.139 | ibrutinib -0.084 | [1] -0.046 | ralimetinib -0.086 | [2] -0.204 | [4] -0.007 | pinometostat 0.065 | [5] 0.057 | [6] 0.029

USP34 (UniProt Q70CQ2)
inactive: IRAK-1-4 Inhibitor I 0.005 | ibrutinib -0.091 | [1] -0.033 | ralimetinib -0.017 | [2] -0.14 | [3] -0.114 | [4] -0.016 | pinometostat 0.079 | [5] -0.04 | [6] -0.176

VPS33A (UniProt Q96AX1)
Sequence of UniProt Q96AX1 (Q96AX1 whole entry, looked up): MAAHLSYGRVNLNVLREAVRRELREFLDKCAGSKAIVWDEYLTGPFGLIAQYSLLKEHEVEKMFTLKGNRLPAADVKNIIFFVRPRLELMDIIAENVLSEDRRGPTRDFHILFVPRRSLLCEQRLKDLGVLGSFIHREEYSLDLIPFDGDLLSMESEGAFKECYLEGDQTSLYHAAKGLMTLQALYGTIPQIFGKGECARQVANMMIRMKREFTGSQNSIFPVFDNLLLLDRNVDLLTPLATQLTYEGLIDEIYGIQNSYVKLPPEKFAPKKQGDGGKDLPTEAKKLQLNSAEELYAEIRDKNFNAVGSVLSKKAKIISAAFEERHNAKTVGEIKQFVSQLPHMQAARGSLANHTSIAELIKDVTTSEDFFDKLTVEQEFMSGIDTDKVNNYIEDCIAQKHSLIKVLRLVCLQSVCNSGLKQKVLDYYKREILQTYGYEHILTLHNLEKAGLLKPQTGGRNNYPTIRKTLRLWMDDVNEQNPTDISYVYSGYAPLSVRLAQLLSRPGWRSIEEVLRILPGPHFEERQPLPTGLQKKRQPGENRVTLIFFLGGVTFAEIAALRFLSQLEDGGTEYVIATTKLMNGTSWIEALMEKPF
active: [3] -0.299
inactive: IRAK-1-4 Inhibitor I -0.017 | ibrutinib -0.021 | [1] -0.001 | ralimetinib 0.048 | [2] -0.065 | [4] 0.054 | pinometostat 0.099 | [5] 0.035 | [6] 0.005

VTI1B (UniProt Q9UEU0)
Sequence of UniProt Q9UEU0 (Q9UEU0 whole entry, looked up): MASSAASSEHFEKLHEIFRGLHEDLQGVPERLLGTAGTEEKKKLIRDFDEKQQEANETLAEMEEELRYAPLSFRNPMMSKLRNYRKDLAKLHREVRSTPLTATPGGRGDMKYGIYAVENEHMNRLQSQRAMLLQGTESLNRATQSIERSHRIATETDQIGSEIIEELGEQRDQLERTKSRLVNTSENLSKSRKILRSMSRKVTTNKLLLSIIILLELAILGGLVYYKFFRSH
inactive: IRAK-1-4 Inhibitor I -0.074 | ibrutinib 0.027 | [1] -0.033 | ralimetinib -0.081 | [2] 0.08 | [4] 0.002 | pinometostat -0.057 | [5] -0.001 | [6] 0.012
active: [3] -0.261

UBE4B isoform 4 (UniProt O95155)
inactive: IRAK-1-4 Inhibitor I 0.008 | ibrutinib -0.031 | [1] 0.006 | ralimetinib 0.057 | [2] -0.117 | [3] -0.041 | [4] 0.047 | pinometostat 0 | [5] 0.004 | [6] -0.005

VWA8 (UniProt A3KMH1)
inactive: IRAK-1-4 Inhibitor I 0.022 | ibrutinib -0.015 | [1] -0.041 | ralimetinib 0.016 | [2] -0.115 | [3] -0.149 | [4] -0.032 | pinometostat -0.004 | [5] 0.009 | [6] 0.021

USO1 isoform 2 (UniProt O60763)
Sequence of UniProt O60763 (O60763 whole entry, looked up): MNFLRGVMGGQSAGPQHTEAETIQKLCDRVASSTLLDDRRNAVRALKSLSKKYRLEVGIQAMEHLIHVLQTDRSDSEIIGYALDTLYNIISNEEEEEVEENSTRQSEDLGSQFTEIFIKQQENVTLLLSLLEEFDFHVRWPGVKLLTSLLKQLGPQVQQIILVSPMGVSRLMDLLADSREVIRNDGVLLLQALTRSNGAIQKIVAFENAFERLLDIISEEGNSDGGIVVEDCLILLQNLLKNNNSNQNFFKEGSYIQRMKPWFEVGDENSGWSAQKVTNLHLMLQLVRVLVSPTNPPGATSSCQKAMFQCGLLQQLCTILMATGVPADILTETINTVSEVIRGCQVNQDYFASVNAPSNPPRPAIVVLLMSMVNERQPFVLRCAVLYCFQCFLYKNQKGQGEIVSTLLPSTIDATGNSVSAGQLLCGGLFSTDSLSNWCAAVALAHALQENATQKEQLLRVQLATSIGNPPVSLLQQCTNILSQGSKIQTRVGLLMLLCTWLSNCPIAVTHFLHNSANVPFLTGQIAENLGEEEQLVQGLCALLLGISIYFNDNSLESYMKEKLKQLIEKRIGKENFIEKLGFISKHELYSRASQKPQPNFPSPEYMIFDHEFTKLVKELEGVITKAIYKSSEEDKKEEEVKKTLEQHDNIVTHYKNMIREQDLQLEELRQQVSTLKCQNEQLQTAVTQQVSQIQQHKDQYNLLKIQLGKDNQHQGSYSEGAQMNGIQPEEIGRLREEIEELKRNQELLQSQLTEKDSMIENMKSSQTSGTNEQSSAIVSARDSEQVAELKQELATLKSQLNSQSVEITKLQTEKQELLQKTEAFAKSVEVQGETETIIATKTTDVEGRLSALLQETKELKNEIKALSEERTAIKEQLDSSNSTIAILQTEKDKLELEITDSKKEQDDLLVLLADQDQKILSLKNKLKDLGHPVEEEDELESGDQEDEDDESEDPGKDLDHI
inactive: IRAK-1-4 Inhibitor I 0.05 | ibrutinib -0.025 | [1] 0.066 | ralimetinib 0.004 | [2] -0.061 | [3] -0.108 | [4] -0.01 | pinometostat 0.008 | [5] -0.011 | [6] -0.005

U2AF2 (UniProt P26368)
inactive: IRAK-1-4 Inhibitor I -0.069 | ibrutinib 0.029 | ralimetinib 0.03 | [2] -0.011 | [3] -0.102 | [4] 0.028 | pinometostat 0.03 | [5] -0.04 | [6] 0.192
active: [1] -0.313

TNPO3 (UniProt Q9Y5L0)
inactive: IRAK-1-4 Inhibitor I -0.006 | ibrutinib -0.02 | [1] -0.014 | ralimetinib 0.024 | [2] -0.156 | [3] -0.154 | [4] -0.08 | pinometostat 0.006 | [5] 0.036 | [6] -0.02

WDR41 (UniProt Q9HAD4)
Sequence of UniProt Q9HAD4 (Q9HAD4 whole entry, looked up): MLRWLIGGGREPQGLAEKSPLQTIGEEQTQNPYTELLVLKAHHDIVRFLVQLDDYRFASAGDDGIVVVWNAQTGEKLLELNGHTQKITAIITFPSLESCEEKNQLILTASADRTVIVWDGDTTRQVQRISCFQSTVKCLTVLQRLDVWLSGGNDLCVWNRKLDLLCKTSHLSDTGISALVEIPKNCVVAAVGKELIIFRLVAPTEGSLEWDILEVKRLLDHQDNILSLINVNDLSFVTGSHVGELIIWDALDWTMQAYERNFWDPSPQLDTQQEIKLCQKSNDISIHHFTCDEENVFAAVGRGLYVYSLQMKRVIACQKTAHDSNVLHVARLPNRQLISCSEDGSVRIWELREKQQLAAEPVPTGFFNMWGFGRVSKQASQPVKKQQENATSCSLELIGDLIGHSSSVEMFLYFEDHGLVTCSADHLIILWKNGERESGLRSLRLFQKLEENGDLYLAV
active: [3] -0.271
inactive: IRAK-1-4 Inhibitor I -0.024 | ibrutinib -0.022 | [1] -0.023 | ralimetinib -0.036 | [2] -0.077 | [4] -0.026 | pinometostat 0.012 | [5] 0.127 | [6] -0.001

USP25 isoform 3 (UniProt Q9UHP3)
inactive: IRAK-1-4 Inhibitor I 0.002 | ibrutinib -0.002 | [1] -0.019 | ralimetinib -0.027 | [2] 0.015 | [3] 0.001 | [4] 0.052 | pinometostat 0.001 | [5] 0.043 | [6] 0.002

TTC33 (UniProt Q6PID6)
inactive: IRAK-1-4 Inhibitor I 0.059 | ibrutinib 0.058 | [1] -0.121 | ralimetinib 0.009 | [2] -0.023 | [3] -0.075 | [4] 0.139 | pinometostat 0.111

TRIM28 (UniProt Q13263)
inactive: IRAK-1-4 Inhibitor I -0.008 | ibrutinib -0.033 | [1] 0.052 | ralimetinib -0.003 | [2] -0.035 | [3] -0.087 | [4] 0.018 | pinometostat -0.056 | [5] -0.002 | [6] -0.152

WDR62 isoform 4 (UniProt O43379)
active: [1] -0.579
inactive: IRAK-1-4 Inhibitor I 0.085 | ibrutinib -0.069 | ralimetinib 0.003 | [2] -0.003 | [3] -0.085 | [4] 0.042 | pinometostat 0.062 | [5] 0.063 | [6] -0.176

WASH2P (UniProt Q6VEQ5)
inactive: IRAK-1-4 Inhibitor I 0.001 | ibrutinib -0.049 | [1] 0.052 | ralimetinib 0.022 | [2] 0.048 | [4] 0.025 | pinometostat -0.016 | [5] -0.022 | [6] 0.026
active: [3] -0.234

WDR18 (UniProt Q9BV38)
active: [6] -0.962
inactive: IRAK-1-4 Inhibitor I -0.005 | ibrutinib -0.03 | [1] -0.007 | ralimetinib 0.064 | [2] 0.025 | [3] 0.008 | [4] -0.102 | pinometostat 0.028 | [5] 0.011
